Laboratory results taken from the supplement of paper PMC3334620.
The full ranking holds about 33,000 sequences; the median of “E-score (-0.5 to 0.5)” is about -0.036, and the highest 2% start at about 0.37. Many of the other results were omitted from the sample, so the highest values are more common in it than they were.

molecular target: T1, Yer064c (UniProt P40041); assay: PBM E-score (8-mer binding enrichment) (E-score (-0.5 to 0.5)); higher = stronger / more preferred TF binding; settings: protein concentration: 200 nM; construct: GST-full length
T1 sequence: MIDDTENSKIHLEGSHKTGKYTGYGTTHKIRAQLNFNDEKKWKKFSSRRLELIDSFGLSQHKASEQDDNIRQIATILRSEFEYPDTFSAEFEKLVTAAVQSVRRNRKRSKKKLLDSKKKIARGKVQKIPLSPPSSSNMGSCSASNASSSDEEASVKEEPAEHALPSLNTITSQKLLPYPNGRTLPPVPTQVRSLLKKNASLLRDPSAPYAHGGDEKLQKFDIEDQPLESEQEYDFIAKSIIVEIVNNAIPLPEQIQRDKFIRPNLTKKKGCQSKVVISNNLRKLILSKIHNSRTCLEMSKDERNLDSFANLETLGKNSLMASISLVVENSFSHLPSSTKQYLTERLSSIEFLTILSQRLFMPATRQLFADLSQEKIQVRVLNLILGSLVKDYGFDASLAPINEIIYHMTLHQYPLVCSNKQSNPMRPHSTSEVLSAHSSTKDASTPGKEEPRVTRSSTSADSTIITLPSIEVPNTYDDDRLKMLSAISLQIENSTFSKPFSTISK
Experimental: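 Universal 'all 10-mer' protein binding microarrays (Agilent AMADID 015681) probed with GST-tagged S. cerevisiae TFs (full-length or DBD) made by in vitro transcription/translation (PURExpress), about 100-200 nM. Bound TF was detected with fluorescent anti-GST. Each ungapped 8-mer (which stands for itself and its reverse complement) is scored by the PBM enrichment score (E-score), a modified Wilcoxon-Mann-Whitney statistic from -0.5 to +0.5, computed with the Universal PBM Analysis Suite. Scale: above 0.35 generally sequence-specific binding.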

Row | Sequence | PBM E-score
1 | AGAGTCAT | 0.492
2 | CATCTGTA | -0.0129
3 | AATCATTG | 0.43
4 | AGACTAGC | 0.251
5 | CGTCAAGA | -0.229
6 | AGTCATCC | 0.49
7 | AGTCAGCC | 0.458
8 | ACTGATTA | 0.343
9 | GGTCGTAA | -0.0401
10 | ATTTAATC | 0.366
11 | GACTACTC | 0.427
12 | TGACTACA | 0.476
13 | ACGAGTCG | 0.383
14 | ACGGATGG | 0.0552
15 | GCCAAGGC | -0.214
16 | CGCTCTAG | -0.196
17 | AAAATAAC | 0.0567
18 | GTCACAGA | 0.237
19 | TATTCAGA | 0.0473
20 | CGTGATTA | 0.393
21 | ACCACGGG | -0.0993
22 | CGAAGTCA | 0.437
23 | CGAGCCGC | -0.00093
24 | ACTCCAAT | 0.238
25 | CAAACGAC | 0.0734

Row | Sequence | PBM E-score
26 | CTGTAGAC | 0.0599
27 | CCGTAGGC | -0.119
28 | GAATCTCA | 0.101
29 | TCTCCCCA | -0.153
30 | AAAAGCCG | -0.213
31 | AGAGTCGA | 0.291
32 | AGCAAATA | -0.157
33 | ATTCTCTA | 0.0286
34 | AATCTTAA | 0.244
35 | CTCTGGTC | -0.00298
36 | GGACTCCC | 0.214
37 | CTGGGGAC | -0.0825
38 | GGCAACTA | -0.0239
39 | GATCACGC | 0.18
40 | GTTAATTA | 0.0895
41 | CGAGAGTA | 0.0908
42 | CATCCACC | -0.0348
43 | ATTTCTTC | -0.058
44 | AAAGACTT | 0.294
45 | AATCTTAC | 0.183
46 | AGTCAACA | 0.441
47 | ATTCAATC | 0.308
48 | CCAACAAA | -0.069
49 | AACTCGTA | -0.019
50 | ACAGACTA | 0.0746

Row | Sequence | PBM E-score
51 | GACTATGA | 0.435
52 | CCCGCCCC | -0.223
53 | ACCGCTCT | -0.114
54 | CCGCGTTC | -0.274
55 | ATTCATAG | 0.166
56 | AGTGATTA | 0.4
57 | CGCGACTC | 0.438
58 | CATGATCC | 0.0741
59 | GACTCTAC | 0.38
60 | CCTAATCC | -0.33
61 | GAGAGGGC | -0.203
62 | GCTCTCCA | -0.226
63 | CGAGTCAA | 0.444
64 | ATCGATAG | 0.0388
65 | TCGTCGCA | -0.0159
66 | ACCTGACG | -0.192
67 | TCTACTCA | 0.202
68 | GTGATTCA | 0.474
69 | CCTTGGTA | 0.00702
70 | GTGAATCA | 0.48
71 | GTACTTAA | 0.123
72 | CCGTACAG | -0.123
73 | ATTGATTA | 0.286
74 | AACACCAT | -0.0344
75 | CTGGCTAA | 0.23

Row | Sequence | PBM E-score
76 | CTCAAGGC | 0.104
77 | ACGTCCGG | -0.217
78 | AACTAAAA | 0.0564
79 | GGCAGTCA | 0.445
80 | ACGATTAA | 0.26
81 | ATCACCCA | 0.135
82 | TCGAGTAA | 0.11
83 | TCCAGCCA | -0.198
84 | AGCGACTA | 0.391
85 | ACTATCTC | 0.212
86 | CTATGGAA | 0.0704
87 | TCTGGACA | -0.266
88 | CGTACGTC | -0.241
89 | TACGACAA | 0.0113
90 | ATTTTCAG | -0.135
91 | AGATTCAA | 0.314
92 | GATCACAC | 0.178
93 | CCAAGTTA | 0.0576
94 | GACGAAGC | -0.0864
95 | CCACTCCA | -0.0978
96 | GAACAGCA | -0.175
97 | AACAGTCA | 0.384
98 | ATAATCAA | 0.269
99 | AAACGGGG | -0.128
100 | CAAGATTA | 0.199

Row | Sequence | PBM E-score
101 | CCTATGAC | 0.235
102 | CGGACTTA | 0.203
103 | AGTAGTCA | 0.478
104 | CCGTAGTC | 0.394
105 | CGGCTACA | -0.00254
106 | AAATCAGA | 0.158
107 | GCTCATCA | 0.184
108 | AGTCTTAC | 0.415
109 | AGTAGTAA | 0.156
110 | ACTCAATC | 0.404
111 | CTGGCATA | -0.0817
112 | ATCGAGCA | -0.149
113 | AGACTAAA | 0.398
114 | GGTCAGGA | -0.138
115 | GATCATCA | 0.142
116 | AATCAATC | 0.301
117 | GACCGAAC | -0.059
118 | CGTTGCGC | -0.22
119 | GTCACCAC | 0.29
120 | TGTCTTAA | -0.0134
121 | CATCACCC | -0.0525
122 | CGGCAAGA | -0.115
123 | GCAGTCAA | 0.281
124 | AATCATCC | 0.468
125 | AACTAAAC | -0.0459

Row | Sequence | PBM E-score
126 | CGTGTATA | 0.0534
127 | TAAGTCAA | 0.344
128 | TAGACTAA | 0.3
129 | GCCAATAC | -0.222
130 | CGCGGACC | -0.262
131 | CGTGATTC | 0.418
132 | GAGACTAC | 0.36
133 | GACGAGTA | 0.178
134 | GGGACTGA | 0.119
135 | AGTCTTAG | 0.408
136 | CGAGATTC | 0.0578
137 | AGATGGTC | -0.295
138 | CGGGTGCC | -0.315
139 | CTGACGGA | -0.0463
140 | CTTGAGTC | 0.466
141 | GTCACAAC | 0.213
142 | CATAGGGG | -0.149
143 | AGGCACAT | -0.117
144 | CCTGAGTA | 0.234
145 | GGTCACCA | 0.036
146 | GATGATCA | 0.323
147 | AGGTGGAC | -0.133
148 | CAAAATCC | 0.087
149 | TAGCCGCA | -0.0712
150 | ACTCATAT | 0.368

Row | Sequence | PBM E-score
151 | GTGACTGA | 0.447
152 | CAACTCAC | 0.224
153 | CTGAATCC | 0.235
154 | CGATTAGA | 0.0752
155 | CTGACCAG | -0.0138
156 | ATTGGATC | -0.0186
157 | CGGGAATC | 0.0615
158 | AGGTAGGG | -0.121
159 | GACTCGTA | 0.419
160 | ATGCAAGA | 0.139
161 | ATGACTAG | 0.48
162 | TCTCGAAA | 0.0754
163 | ATACCATG | 0.061
164 | GGAATCCC | -0.166
165 | AATCGTAT | 0.118
166 | ATAGAGTG | 0.00994
167 | AACTCCAT | 0.0309
168 | GAATGAGA | 0.0143
169 | AACGACAC | -0.105
170 | GGTCATCA | 0.228
171 | GGTCAACC | -0.0162
172 | AACTCACG | 0.211
